Assay results as given in the supplement of paper PMC9694430.
Where “and” joins values, the source holds several entries; their conditions need not be identical. Identical values can stand only once.

Tests used:
Assay in all cases: thermal shift delta Tm vs DMSO control; higher = stronger stabilization (binding)
Details in all cases: 12.5 µM; protein concentration 2 µM
[1] = test system: LOC_OS04G57630-cb004
Summary of the method: (§1)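 Heating from 25°C to 95°C at 0.05°C/s, fluorescence was recorded for 19.5 μl wells of 2 μM E. coli-expressed, purified rice kinase domain in 100 mM potassium phosphate pH 7.5, 150 mM NaCl, 10% glycerol and 5 × SYPRO Orange with compound in DMSO. Boltzmann fits gave melting temperatures for this differential scanning fluorimetry assay. The shift reported is the mean of three replicates against the DMSO-only protein.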

[2] = test system: LOC_OS05G07850-cb002
Summary of the method: as §1

[3] = test system: LOC_OS05G16824-cb004
Summary of the method: as §1

[4] = test system: LOC_OS05G28520-cb001
Summary of the method: as §1

[5] = test system: LOC_OS05G30820-cb001
Summary of the method: as §1

[6] = test system: LOC_OS05G43570-cb004
Summary of the method: as §1

[7] = test system: LOC_OS06G16330-cb003
Sequence of LOC_OS06G16330-cb003 (as listed by the source): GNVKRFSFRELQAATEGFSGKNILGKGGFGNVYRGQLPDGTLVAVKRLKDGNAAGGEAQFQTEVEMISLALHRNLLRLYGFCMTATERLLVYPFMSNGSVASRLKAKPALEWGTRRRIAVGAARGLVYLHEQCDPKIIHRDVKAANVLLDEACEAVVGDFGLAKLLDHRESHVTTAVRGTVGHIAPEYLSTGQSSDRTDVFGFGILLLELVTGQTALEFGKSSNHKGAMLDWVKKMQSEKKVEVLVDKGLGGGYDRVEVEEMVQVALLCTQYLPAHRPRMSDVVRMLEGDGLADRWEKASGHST
Summary of the method: as §1

[8] = test system: T1, LOC_OS06G22820-cb001
T1 sequence (whole entry): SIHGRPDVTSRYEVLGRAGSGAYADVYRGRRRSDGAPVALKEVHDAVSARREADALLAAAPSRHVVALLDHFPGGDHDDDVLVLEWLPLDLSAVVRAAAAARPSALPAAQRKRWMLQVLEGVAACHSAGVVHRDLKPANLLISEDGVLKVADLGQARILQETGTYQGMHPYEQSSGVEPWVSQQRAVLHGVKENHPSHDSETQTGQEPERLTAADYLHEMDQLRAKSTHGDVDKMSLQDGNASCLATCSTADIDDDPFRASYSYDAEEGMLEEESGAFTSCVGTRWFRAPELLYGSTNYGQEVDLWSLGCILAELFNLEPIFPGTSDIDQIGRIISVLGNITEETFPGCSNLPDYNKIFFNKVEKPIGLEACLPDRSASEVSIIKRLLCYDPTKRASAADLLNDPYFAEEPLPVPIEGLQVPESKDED
Summary of the method: as §1

[9] = test system: LOC_OS07G06570-cb004
Summary of the method: as §1

[10] = test system: LOC_OS07G07230-cb001
Summary of the method: as §1
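Note: purified Escherichia coli-expressed rice kinase domain construct.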

| SMILES | thermal shift delta Tm [1] | thermal shift delta Tm [2] | thermal shift delta Tm [3] | thermal shift delta Tm [4] | thermal shift delta Tm [5] | thermal shift delta Tm [6] | thermal shift delta Tm [7] | thermal shift delta Tm [8] | thermal shift delta Tm [9] | thermal shift delta Tm [10] |
| --- | --- | --- | --- | --- | --- | --- | --- | --- | --- | --- |
| Cc1cc(C)c(/C=C2\C(=O)Nc3ccccc32)[nH]1 [Semaxanib (SU5416)] | 0.62 °C | 6.49 °C | 8.99 °C | 0.65 °C | 0.48 °C | 0.37 °C | 6.54 °C | 0.6 °C | 1.4 °C | -0.2 °C |
| N#CCNC(=O)c1ccc(-c2ccnc(Nc3ccc(N4CCOCC4)cc3)n2)cc1 [Momelotinib (CYT387)] | 3.11 °C | 11.6 °C | 3.39 °C | 0.59 °C | 0.75 °C | 0.76 °C | 7.69 °C | 0.49 °C | 0.77 °C | 0.53 °C |
| COc1ncc(-c2cc(-c3ncc(CN4C[C@@H](C)O[C@@H](C)C4)o3)c3cn[nH]c3c2)cc1NS(C)(=O)=O | 0.12 °C | 1.71 °C | -0.4 °C | 0.61 °C | 0.21 °C | 0.39 °C | -0.32 °C | 0.44 °C | 0.86 °C | 0.19 °C |
| CN(c1ncccc1CNc1nc(Nc2ccc3c(c2)CC(=O)N3)ncc1C(F)(F)F)S(C)(=O)=O | 1.44 °C and 2.05 °C | 8.97 °C and 9.58 °C | 9.12 °C and 9.67 °C | 0.98 °C and 1.52 °C | 4.26 °C and 3.92 °C | 0.77 °C and 0.58 °C | 4.21 °C and 5.5 °C | -0.01 °C and -0.19 °C | 0.81 °C and 1.35 °C | 0.45 °C and 0.44 °C |
| Cn1cnc(N)c2ncnc1-2 [3-Methyladenine (3-MA)] | -0.01 °C | 0.75 °C | -3.2 °C | 0.15 °C | 0.64 °C | 0.46 °C | -0.06 °C | 0.64 °C | 0.43 °C | 0.03 °C |
| Cc1ccc([N+](=O)[O-])cc1S(=O)(=O)N(C)/N=C/c1cnc2ccc(Br)cn12 | 1.58 °C | 1.88 °C | 3.43 °C | 1.13 °C | 0.85 °C | 1.49 °C | 7.74 °C | 0.41 °C | 1.41 °C | 0.94 °C |
| CN1CCC(Nc2nc(Nc3ccc(Oc4ccccc4)cc3)c3c(=O)[nH]cc(Br)c3n2)CC1 | 1.8 °C | 7.31 °C | 9.77 °C | 1.25 °C | 1.19 °C | 1.11 °C | 2.6 °C | 0.71 °C | -0.18 °C | -0.18 °C |
| FC(F)(F)c1ccc(CNc2ccc(Cc3c[nH]c4ncc(Cl)cc34)cn2)cn1 [Pexidartinib (PLX3397)] | 1.53 °C | 8.75 °C | 5.17 °C | 1.46 °C | 0.74 °C | 0.8 °C | 8.9 °C | 0.41 °C | 0.14 °C | -0.31 °C |
| CS(=O)(=O)CCNCc1ccc(-c2ccc3ncnc(Nc4ccc(OCc5cccc(F)c5)c(Cl)c4)c3c2)o1 | -0.1 °C | 1.34 °C | -0.68 °C | 0.97 °C | 0.44 °C | 0.61 °C | -0.63 °C | 1.04 °C | 0.83 °C | 0.48 °C |
| COc1cc2nccc(Oc3ccc(NC(=O)NC4CC4)c(Cl)c3)c2cc1C(N)=O [Lenvatinib (E7080)] | 1.31 °C | 3.32 °C | -2.91 °C | 0.18 °C | 0.7 °C | 0.32 °C | 1.75 °C | 0.98 °C | 0.84 °C | 0.35 °C |
| N#C/C(=C(/N)Sc1ccc(N)cc1)c1ccccc1C(F)(F)F | -0.02 °C | -0.43 °C | -2.13 °C | 0.13 °C | 0.55 °C | -0.02 °C | -0.1 °C | 0.8 °C | 0.09 °C | 0.16 °C |
| c1cn2cc(-c3ccc4cn[nH]c4c3)nc(Nc3ccc(N4CCOCC4)cc3)c2n1 [Entospletinib (GS-9973)] | 0.36 °C | 7.87 °C | 0.89 °C | 1.02 °C | 0.84 °C | 0.74 °C | 9.22 °C | 0.27 °C | 1.71 °C | 0.6 °C |
| CCOc1cc(C(=O)N2CCC(N3CCN(C)CC3)CC2)ccc1Nc1ncc2c(n1)N(C1CCCC1)c1ccccc1C(=O)N2C | -0.22 °C | 1.11 °C | 0.71 °C | 0.22 °C | 0.32 °C | 0.17 °C | 0.04 °C | 0.34 °C | 0.95 °C | -0.25 °C |
| CCS(=O)(=O)c1cccc(-c2cc(C(=O)NC3CCN(C)CC3)c(C)c3[nH]c4ncc(C)cc4c23)c1 | 2.61 °C | 13.6 °C | 10.6 °C | 2.38 °C | 3.26 °C | 0.4 °C | 8.47 °C | -0.41 °C | 0.61 °C | 0.94 °C |
| Cc1[nH]nc2ccc(-c3cncc(OC[C@@H](N)Cc4ccccc4)c3)cc12 | 0.79 °C | 6.97 °C | 1.39 °C | 0.6 °C | 0.56 °C | 1.24 °C | 0.93 °C | 0.49 °C | 0.93 °C | 0 °C |
| CC(C)NC(=O)COc1cccc(-c2nc(Nc3ccc4[nH]ncc4c3)c3ccccc3n2)c1 | 0.57 °C | 1.61 °C | -3.52 °C | 0.71 °C | 0.73 °C | 0.42 °C | 0.58 °C | 0.84 °C | 0.26 °C | -0.31 °C |
| O=C(NC[C@H](O)CO)c1ccncc1Nc1ccc(I)cc1F | 0.16 °C | 0.04 °C | -2.59 °C | -0.04 °C | 0.65 °C | 0.08 °C | -0.12 °C | 0.62 °C | 0.95 °C | 0.62 °C |
| C[C@H](NC(=O)/C(C#N)=C/c1cccc(Br)n1)c1ccccc1 | -1.13 °C | -0.94 °C | -17.3 °C | -0.45 °C | 0.31 °C | -0.67 °C | -1.56 °C | 0.13 °C | 0.17 °C | -0.47 °C |
| CN1CCN(c2ccc3nc(-c4c(N)c5c(F)cccc5[nH]c4=O)[nH]c3c2)CC1 [Dovitinib (TKI-258, CHIR-258)] | 1.24 °C | 6.74 °C | 12.6 °C | 1.08 °C | 0.71 °C | 0.77 °C | 3.64 °C | 0.56 °C | 1.13 °C | 0.36 °C |
| O=C(Nc1cccc(Nc2ncc(Br)c(NCCc3cnc[nH]3)n2)c1)N1CCCC1 | 7.51 °C | 10.4 °C | 13.2 °C | -0.09 °C | 6.02 °C | 0.65 °C | 8.57 °C | 0.67 °C | 0.48 °C | 1.02 °C |
| COc1cc(OC)c(/C=C/S(=O)(=O)Cc2ccc(OC)c(NCC(=O)O)c2)c(OC)c1 | 0.06 °C | 0.2 °C | -0.41 °C | 0.21 °C | 0.62 °C | 0.71 °C | -0.1 °C | 0.75 °C | 0.87 °C | 0.29 °C |
| Cc1cn(-c2cc(NC(=O)c3ccc(C)c(Nc4nccc(-c5cnccn5)n4)c3)cc(C(F)(F)F)c2)cn1 [Radotinib] | 0.16 °C | -1.11 °C | 0.06 °C | 0.56 °C | 0.41 °C | 0.62 °C | -0.09 °C | 0.69 °C | 1.06 °C | 0.23 °C |
